Ba CapD inh: Bacillus anthracis CapD inhibitors, primary screen, biochemical, fluorescence intensity. CapD gamma-glutamyltranspeptidase (Bacillus anthracis Ames Ancestor). purified CapD enzyme, fluorescence intensity read-out; stronger effect = lower value. z-score (concentration not given with the values). 140,000 compounds, 0.23% hits; in the data active = z-score mostly below about -2.9, no sharp cut-off; inactive = mostly above about -1.9
Starred values were filed as active, the others as inactive. This is one part of a sample in which hits are shown more often than they occur.

How did CCC(=O)N1CCc2cc(S(=O)(=O)Nc3ccccc3OC)ccc21 do in these assays?
Ba CapD inh: 0.41

Results for CC(=O)n1c(=O)sc2ccccc21 ?
Ba CapD inh: -2.1

What do the screens show for `COc1ccc(-c2noc(N(C)CC(=O)NCCC3=CCCCC3)n2)cc1`?
Ba CapD inh: -1.2

Results for CC(C)N1CCN(C(=O)c2ccccc2)CC1 ?
Ba CapD inh: -0.54

Results for O=C1NCC(O)=C1/C=N/Nc1ccccc1 ?
Ba CapD inh: -4.4*

Results for CC(C)(C)C(=O)N1CCN(c2nc(-c3ccc(Cl)cc3)c(S(C)(=O)=O)cc2C#N)CC1 ?
Ba CapD inh: 0.41

How did COc1cccc(NC(N)=S)c1 do in these assays?
Ba CapD inh: 0.13

Results for COc1cc(NS(=O)(=O)c2ccc3c(c2)CCN3C(=O)CCC(=O)O)c(C(=O)O)cc1OC ?
Ba CapD inh: -4.3*

Results for Cc1c(Cl)cccc1NC(=S)N(N)CCO ?
Ba CapD inh: -0.39

How did CN(CCNc1ncnc2nc[nH]c12)Cc1ccccc1 do in these assays?
Ba CapD inh: 0.17

Results for COc1ccc(CN(Cc2ccc(OC)cc2)S(=O)(=O)c2c(C)noc2C)cc1 ?
Ba CapD inh: 0.41

What do the screens show for `Brc1ccccc1[C@@H]1Nc2ccccc2[C@@H]2C=CC[C@@H]21`?
Ba CapD inh: -0.46

What do the screens show for `COc1cc(CN2CCN(CCOC(=O)N3CCN(c4ncnc5sccc45)CC3)CC2)cc2c1OCO2`?
Ba CapD inh: 0.55

How did Clc1ccc(C2C3CC=CC3c3cc(Cl)cc4c3N2CC2CC=CC42)cc1 (configuration not stated) do in these assays?
Ba CapD inh: 0.38

Results for Cc1ccc(C)n1-c1ccc(C(=O)O)c(C(=O)O)c1 ?
Ba CapD inh: -8.4*

Results for CN1C(=O)/C(=C\C(=O)c2cccs2)c2ccccc21 ?
Ba CapD inh: -0.22

How did O=C(O)c1ccc(Nc2nccc(Nc3ccccc3C(=O)O)n2)cc1 do in these assays?
Ba CapD inh: 13

How did Cc1ccc2c(c1)C1CN(C)CCC1N2C(=O)CN1CCCC1 (configuration not stated) do in these assays?
Ba CapD inh: 0.02

Results for CN1C(=O)NC(=O)/C(=C\C=C\c2ccco2)C1=O ?
Ba CapD inh: -0.49

How did Cc1cc2cc(CNC(=O)/C=C\c3ccc4c(c3)OCO4)ccc2n1C do in these assays?
Ba CapD inh: 8.3

Results for Cn1c(COc2ccccc2)n[nH]c1=S ?
Ba CapD inh: -0.1

Results for Cc1cc(/C=C2\C(=O)NC(=S)N(c3ccc(Cl)cc3)C2=O)c(C)n1-c1cc(C(=O)O)cc(C(=O)O)c1 ?
Ba CapD inh: -6.2*

Results for O=C1N=c2ccccc2=C1N=Nc1c(O)[nH]c2ccccc12 ?
Ba CapD inh: -0.04

What do the screens show for `c1ccc(CN2CCn3c4c(c5ccccc53)CCCC42)cc1` (configuration not stated)?
Ba CapD inh: -0.32

How did CS(=O)(=O)c1cccc(C(=O)NCCSCc2cc3cccc4c3n(c2=O)CCC4)c1 do in these assays?
Ba CapD inh: 1.3

Results for CC(=O)Oc1ccc(C2Nc3c(C(=O)c4ccccc4)cc(Cl)cc3C3C=CCC32)c(OC(C)=O)c1 (configuration not stated) ?
Ba CapD inh: 0.02

How did O=c1[nH]c(O)c(/C=N/Nc2ccccc2)c(=O)[nH]1 do in these assays?
Ba CapD inh: -1.3

How did O=C(COC(=O)C1(c2ccccc2F)CCCC1)N1CCCCC1 do in these assays?
Ba CapD inh: -0.48

How did CC(C)c1ccc(-n2cnc3cc(C(=O)NCc4ccc5c(c4)OCO5)ccc32)cc1 do in these assays?
Ba CapD inh: -0.37

Results for CCOC(=O)c1[nH]c(=O)[nH]c1COC(=O)CNC(=O)c1ccccc1 ?
Ba CapD inh: -6.1*

Results for N=C1/C(=C/c2ccco2)C(=O)N=C2SC=C(c3ccccc3)N12 ?
Ba CapD inh: -0.14

Results for CCOC(=O)c1sc2ncnc(N3CCc4ccccc4C3)c2c1C ?
Ba CapD inh: 0.51

Results for CN(C)/C=C1\CCCc2ccccc2C1=O ?
Ba CapD inh: -4.1*

How did Cc1ccc(C)n1-c1cccc(C(=O)O)c1 do in these assays?
Ba CapD inh: -8.6*

Results for Cc1ccc2c(C)nc(NC3=NC(C(=O)Nc4ccc(Br)cc4)CC(=O)N3)nc2c1 (configuration not stated) ?
Ba CapD inh: -0.17

How did CCOC(=O)c1sc(COc2ccc(C3SCCS3)cc2)nc1C do in these assays?
Ba CapD inh: 9.9

What do the screens show for `Cc1nc2c(o1)NC(N)=C(C#N)C2c1cn[nH]c1C` (configuration not stated)?
Ba CapD inh: -0.37

Results for COc1cc(N2C(=O)CSCC2=O)c(Cl)cc1Cl ?
Ba CapD inh: -0.56

What do the screens show for `O=C(NC1CCCCC1)c1cc(-c2ccco2)on1`?
Ba CapD inh: -4*

What do the screens show for `O=C1Nc2ccc(Br)cc2/C1=N/N1C(=O)C(O)=CC1(O)c1ccccc1` (configuration not stated)?
Ba CapD inh: -4.1*

How did O=C(O/N=C/c1ccc2c(c1)OCO2)C1CCCCC1 do in these assays?
Ba CapD inh: 1.1

Results for CCc1nc(C)ccc1OCC(N)=O ?
Ba CapD inh: 0.37

What do the screens show for `CCN(CCN(C)C)C(=O)Cn1ncc2c1-c1ccccc1OC2`?
Ba CapD inh: 0.48

What do the screens show for `O=C(CSc1nnc(Cc2cc(=O)[nH]c(=O)[nH]2)n1-c1ccccc1)N1CCCC1`?
Ba CapD inh: -0.12

How did COc1ccc2[nH]cc(CCNS(=O)(=O)c3ccc(-n4cnnn4)c(OC)c3)c2c1 do in these assays?
Ba CapD inh: -0.57

What do the screens show for `O=C(c1ccc2c(c1)C1C=CCC1C(c1ccc([N+](=O)[O-])cc1)N2)N1CCOCC1` (configuration not stated)?
Ba CapD inh: -0.46

How did O=C1SC(C2SC(=O)N(Cc3ccc(F)cc3)C2=O)C(=O)N1Cc1ccc(F)cc1 (configuration not stated) do in these assays?
Ba CapD inh: 0.81

How did CCOC(=O)c1sc2ncnc(Nc3ccc4c(c3)OCO4)c2c1C do in these assays?
Ba CapD inh: 1.3

What do the screens show for `COc1cc(C(=O)NN2C(=O)c3c(C(C)C)nc4ccc(Cl)cc4c3C2=O)nc2ccccc12`?
Ba CapD inh: -0.12

How did Cc1ccc(-c2cc(C(N)=O)on2)cc1 do in these assays?
Ba CapD inh: -5.7*

How did O=C(Nc1ccc(F)cc1F)Nc1noc2c1COc1ccccc1-2 do in these assays?
Ba CapD inh: 6.1

What do the screens show for `NC(CC(=O)O)c1ccccc1[N+](=O)[O-]` (configuration not stated)?
Ba CapD inh: -0.33

What do the screens show for `COc1ccc(/C=N/NC(=O)Cc2ccsc2)c(OC)c1C`?
Ba CapD inh: -0.35

Results for C=CCN1C(=O)NC(=O)/C(=C/c2ccc(OCc3ccccc3Cl)c(OC)c2)C1=O ?
Ba CapD inh: 0.81

How did CC(=O)Nc1ccc2nc(C)sc2c1 do in these assays?
Ba CapD inh: -5.7*

Results for COC(=O)c1ccc2c(=O)n(CCC3=CCCCC3)c(SCc3ccc(Cl)cc3)nc2c1 ?
Ba CapD inh: -0.68

Results for Cc1cccc(/C=C2\Sc3ccc(C(=O)NCCC(C)C)cc3N(C)C2=O)c1 ?
Ba CapD inh: -0.41

What do the screens show for `Cc1cc(N=Cc2ccc3ncccc3c2)ccc1Br`?
Ba CapD inh: -0.52

What do the screens show for `O=C(O)Cc1ccc(NC(=S)Nc2ccc3c(c2)OCO3)cc1`?
Ba CapD inh: -0.83

How did CCOC(=O)c1cnn(-c2ccc(Cl)c(Cl)c2)c1N do in these assays?
Ba CapD inh: 0.71

How did O=C(Cn1ncc2ccccc21)NCc1cccc(Cl)c1 do in these assays?
Ba CapD inh: -0.19

What do the screens show for `COC(CN(C)C(=O)c1ccc2c(c1)NC(=O)c1ccccc1S2)OC`?
Ba CapD inh: -6*

How did O=c1oc2ccccc2cc1-c1nnnn1-c1ccc(F)cc1 do in these assays?
Ba CapD inh: 23

Results for CCOC(=O)c1c(C)cc(C)[nH]c1=S ?
Ba CapD inh: -4.8*

How did NS(=O)(=O)c1ccc(CCNS(=O)(=O)c2ccc3c(c2)CN(C(=O)C(F)(F)F)CC3)cc1 do in these assays?
Ba CapD inh: -0.23

How did C[n+]1c(COc2ccccc2O)sc2ccccc21 do in these assays?
Ba CapD inh: -0.5
